Results from the supplement of paper PMC6555819.

tested on: PPARg homodimer (NR concentration 180 nM); test: PBM binding z-score (relative to random genomic background probes); higher = stronger binding; sequences stand for … in GC…GCGATTGACAGCGTAGAATGAAGG
Outline: (§1)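 Ligand-free nuclear receptor dimers were applied to custom Agilent 4×180K protein-binding microarrays whose double-stranded probes carried direct-repeat seeds, single-nucleotide variants, half-site ablations and random human genomic background sequences in 34-nt variable regions. Incubation lasted 1 h. Binding z-scores were computed against the random background probes from regression-normalized fluorescence.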

Sequence | PBM binding z-score
CAAACTAGGTAACCGGAAGGTCAAAGTCCGCATG | 3.53
TCTCGGAGGACACGAGAGGTCAGAGCTCGACATC | 1.51
AGAATGAGATTATACGTAGATCAGGGAAGAAAGT | -0.24
CCTAGCAGGCCAATCTGAGTCACTCAAGGCTTGA | 0.0523
GTACCAAAGTGAATAGGTCGTTGATGAGTAGGCG | 0.312
GGTACAGGGTCAAGGCCAGAGTACGCGTATTGAT | 2.35
ACTTTCGGGTCAACGAGGTTATAGCACGCGTATA | 2.32
AATACTGGGTCACTAGGCCAGAGTAGGTACGAAT | 1.9
AGAACGAGGGCACGCTGAGTGGATAGCAGAGTAG | 0.149
GGAACGAGGGCAAGTTGATAGGAGAGTTTGATGG | 0.664
CCTATTAGTTGACCGTAAGGGCAACCGAAGCTCG | 1.63
CCTAGCAGGCCAGGGTCACTAAAGCATTTCGCTT | 0.403
TCCTATAGGTAATACAGGTGAAAGTCGGCATCTA | 0.164
TCTTGTAGATCAGCAGGTTAAAAAAGCTGGCCAA | 0.159
CCTAGCAGGCCAGGGTAACTCAAGCATTTCGCTT | -0.387
GGAACGAGGGCAAAGTTTATAGCATCTGTCGACG | 0.817
CCTTACGGGTCACGGACAGGTTATAGCATTTGGA | 5.94
TCATTTAGGTAAAAGGTGAAAGTCGGTGTGGTAA | 2.08
CGTCAAAGTTCAACTAACGTAACGTAAAGCACGC | 3.23
TCTTGTAGTTCAGCAGGTTAAGAAAGCTGGCCAA | 0.434

Sequence | PBM binding z-score
CCAACTAGGTCAAGGTCAAAGTCGGTTTGTGCCA | 4.31
ACTCGGAGGACAAAGGTCAGAGCTACGCCAGTGA | 3.04
TCATATAGTTAAAGGTGAAAGTCGAACGATATGA | 1.1
GGAACGAAGGCAAAGTTGATAGCATCTGTCGACG | -0.879
ATCTCGAGGTAAAAGTTCAGTGAATCCCGAGGAT | 0.813
GCTAGTTGGTCCGTAAAAGGTCACACACCGGTCG | 2.89
CCTACTGGGACAAAGGTCATTGATTCCAATGCTC | 4.59
CGAACTAGGTCAGAACAGGACAGTGAAGGATGAT | 0.92
TCTAGTTGCTCAAAGGTCACACACTCGAAATGCG | 3.79
GCTGCTAGGTCAACTGATGGTCAGGTAAAGCTCG | 2.17
GGAACGAGGGCAACGTTGATAGCATCTGTCGACG | -0.132
CCTACTGGGCCAAGAAGGTCATTGATGCCGATAA | 1.85
CCGACTGGGGCAGAAAGGTTACCAGACCATCCGG | 0.446
AGTCAAGGTTCACTAGGTAACGTAAGATTCAGCT | 1.04
CGTCCAAGGTCAATGGTAGGTCAGTGAAAGCATT | 5.44
CTACCAAGGTGCACAAGGTCGTTGATTACTATTC | 0.705
TCGAGTAGGTTACCAATGGGGCACTCAGCTTTCT | -0.453
AGTCAAAGTTCATCTAGGTAAGGTAAGATATGCT | 3.1
TAGCCTAGGTCATTGGGTCAGTATAGTACGCATC | 3.71
CGACCTAGGTCAGAACAGGACAGTGAAGGATGAT | 1.04

tested on: PXR:RXRa (NR concentration 270 nM, RXRa partner concentration 90 nM); test: as above
Outline: as §1

Sequence | PBM binding z-score
CAAACTAGGTAACCGGAAGGTCAAAGTCCGCATG | 3.95
TCTCGGAGGACACGAGAGGTCAGAGCTCGACATC | 3.78
AGAATGAGATTATACGTAGATCAGGGAAGAAAGT | -0.502
CCTAGCAGGCCAATCTGAGTCACTCAAGGCTTGA | -0.832
GTACCAAAGTGAATAGGTCGTTGATGAGTAGGCG | -0.00367
GGTACAGGGTCAAGGCCAGAGTACGCGTATTGAT | 3.98
ACTTTCGGGTCAACGAGGTTATAGCACGCGTATA | 5.37
AATACTGGGTCACTAGGCCAGAGTAGGTACGAAT | 0.792
AGAACGAGGGCACGCTGAGTGGATAGCAGAGTAG | 0.143
GGAACGAGGGCAAGTTGATAGGAGAGTTTGATGG | 0.817
CCTATTAGTTGACCGTAAGGGCAACCGAAGCTCG | 0.919
CCTAGCAGGCCAGGGTCACTAAAGCATTTCGCTT | 2.21
TCCTATAGGTAATACAGGTGAAAGTCGGCATCTA | 0.43
TCTTGTAGATCAGCAGGTTAAAAAAGCTGGCCAA | 0.148
CCTAGCAGGCCAGGGTAACTCAAGCATTTCGCTT | -0.679
GGAACGAGGGCAAAGTTTATAGCATCTGTCGACG | 1.91
CCTTACGGGTCACGGACAGGTTATAGCATTTGGA | 4.82
TCATTTAGGTAAAAGGTGAAAGTCGGTGTGGTAA | 1.42
CGTCAAAGTTCAACTAACGTAACGTAAAGCACGC | 4.55
TCTTGTAGTTCAGCAGGTTAAGAAAGCTGGCCAA | 0.887

Sequence | PBM binding z-score
CCAACTAGGTCAAGGTCAAAGTCGGTTTGTGCCA | 5.31
ACTCGGAGGACAAAGGTCAGAGCTACGCCAGTGA | 3.91
TCATATAGTTAAAGGTGAAAGTCGAACGATATGA | 0.912
GGAACGAAGGCAAAGTTGATAGCATCTGTCGACG | -0.707
ATCTCGAGGTAAAAGTTCAGTGAATCCCGAGGAT | 2.53
GCTAGTTGGTCCGTAAAAGGTCACACACCGGTCG | 4.94
CCTACTGGGACAAAGGTCATTGATTCCAATGCTC | 5.27
CGAACTAGGTCAGAACAGGACAGTGAAGGATGAT | 0.787
TCTAGTTGCTCAAAGGTCACACACTCGAAATGCG | 5.31
GCTGCTAGGTCAACTGATGGTCAGGTAAAGCTCG | 1.83
GGAACGAGGGCAACGTTGATAGCATCTGTCGACG | 0.282
CCTACTGGGCCAAGAAGGTCATTGATGCCGATAA | 3.13
CCGACTGGGGCAGAAAGGTTACCAGACCATCCGG | 0.737
AGTCAAGGTTCACTAGGTAACGTAAGATTCAGCT | 1.83
CGTCCAAGGTCAATGGTAGGTCAGTGAAAGCATT | 4.84
CTACCAAGGTGCACAAGGTCGTTGATTACTATTC | 1.86
TCGAGTAGGTTACCAATGGGGCACTCAGCTTTCT | 0.0109
AGTCAAAGTTCATCTAGGTAAGGTAAGATATGCT | 5.24
TAGCCTAGGTCATTGGGTCAGTATAGTACGCATC | 2.99
CGACCTAGGTCAGAACAGGACAGTGAAGGATGAT | 1.42
